{"source": "the supplement of paper PMC8728848", "binders": {"B1": {"name": "PX9961A-pdi-456-24-456 (Parabacteroides distasonis) (protein)", "chain": "KTSSTQLPTIDAISSVADLTNAVNGVYEQQATEVGSYGAEFTLLADLRSGDFQSISTVNHAGPMYRYQTGKNDEMVYSFYKLFYNSLARLNNVLAAAENLEGADVDILKGELYAMRALYHFDLARVFAKLPSTTDMNDLGIVLSTEVYPTDYIGTRATLQQTYDQILKDIETALPLLSKDKQTGHINYWGALAIRARAYLYLEKNKEALADCKEIIASSPYKLYTRDEYIGAWDKEGTNEAIFEILVTPNYNAQRNSIGYFTHASGYGECAATESFLEELAKHPGDIRTELFAKETDNGYDGTYPQKYKGRDGQIYVNNPKVVRLSEVYLIAAEAALKAGDTSAAAGYMNTLRKNRIENYTDVASITLDDILLERRLELFTEGHTAWDAWRNGKSVNNKFVGEVKPGDYRTIMAIPIGEITVSRGQLIQNPGY"}}, "assay_in_all_cases": "glycan array binding signal (z-score within array); higher = stronger binding", "conditions_in_all_cases": "glycan notation: IUPAC condensed, linker removed", "key": {"[1]": {"molecular_target": "GlcNAc(b1-2)Man(a1-3)[GlcNAc(b1-4)][GlcNAc(b1-2)Man(a1-6)]Man(b1-4)GlcNAc(b1-4)GlcNAc", "in_short": "(§1)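 Glycan array binding is given as a within-array Z-score, which can be read as non-binding when negative. The arrays, 3228 of them, came from the Consortium for Functional Glycomics database and were retained only where the protein sequence was available. Z-scores were averaged across arrays of the same protein sequence at different concentrations or buffers and across linkers.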"}, "[2]": {"molecular_target": "GlcNAc(b1-3)Gal(b1-4)GlcNAc(b1-2)[GlcNAc(b1-3)Gal(b1-4)GlcNAc(b1-6)]Man(a1-6)[GlcNAc(b1-3)Gal(b1-4)GlcNAc(b1-2)Man(a1-3)]Man(b1-4)GlcNAc(b1-4)GlcNAc", "in_short": "as §1"}, "[3]": {"molecular_target": "GlcNAc(b1-3)Gal(b1-4)GlcNAc(b1-3)Gal(b1-4)GlcNAc(b1-3)Gal(b1-4)GlcNAc(b1-3)Gal(b1-4)GlcNAc(b1-2)Man(a1-3)[GlcNAc(b1-3)Gal(b1-4)GlcNAc(b1-3)Gal(b1-4)GlcNAc(b1-3)Gal(b1-4)GlcNAc(b1-3)Gal(b1-4)GlcNAc(b1-2)Man(a1-6)]Man(b1-4)GlcNAc(b1-4)[Fuc(a1-6)]GlcNAc", "in_short": "as §1"}, "[4]": {"molecular_target": "GlcNAc(b1-3)Gal(b1-4)GlcNAc(b1-3)GalNAc", "in_short": "as §1"}, "[5]": {"molecular_target": "GlcNAc(b1-3)Gal(b1-4)GlcNAc(b1-3)[GlcNAc(b1-3)Gal(b1-4)GlcNAc(b1-3)]GalNAc", "in_short": "as §1"}, "[6]": {"molecular_target": "Neu5Ac(a2-3)Gal(b1-3)GlcNAc(b1-2)Man(a1-3)[Neu5Ac(a2-3)Gal(b1-3)GlcNAc(b1-2)Man(a1-6)]Man(b1-4)GlcNAc(b1-4)GlcNAc", "in_short": "as §1"}, "[7]": {"molecular_target": "Neu5Ac(a2-3)Gal(b1-3)GlcNAc(b1-4)Gal(b1-4)Glc", "in_short": "as §1"}, "[8]": {"molecular_target": "Neu5Ac(a2-3)Gal(b1-3)GlcNAc(b1-6)GalNAc", "in_short": "as §1"}, "[9]": {"molecular_target": "Neu5Ac(a2-3)Gal(b1-3)GlcNAc6S", "in_short": "as §1"}, "[10]": {"molecular_target": "Neu5Ac(a2-3)Gal(b1-4)[Fuc(a1-3)]GlcNAc(b1-2)Man", "in_short": "as §1"}, "[11]": {"molecular_target": "Neu5Ac(a2-3)Gal(b1-4)[Fuc(a1-3)]GlcNAc(b1-6)[Neu5Ac(a2-3)Gal(b1-3)]GalNAc", "in_short": "as §1"}, "[12]": {"molecular_target": "Neu5Ac(a2-6)Gal", "in_short": "as §1"}, "[13]": {"molecular_target": "Neu5Ac(a2-6)Gal(b1-4)GlcNAc(b1-2)Man(a1-3)Man(b1-4)GlcNAc(b1-4)GlcNAc", "in_short": "as §1"}, "[14]": {"molecular_target": "Neu5Ac(a2-6)Gal(b1-4)GlcNAc(b1-2)[Neu5Ac(a2-6)Gal(b1-4)GlcNAc(b1-4)]Man(a1-3)[GlcNAc(b1-4)][Neu5Ac(a2-6)Gal(b1-4)GlcNAc(b1-4)Man(a1-6)]Man(b1-4)GlcNAc(b1-4)GlcNAc", "in_short": "as §1"}, "[15]": {"molecular_target": "Neu5Ac(a2-6)Gal(b1-4)GlcNAc(b1-6)[Gal(b1-3)]GalNAc", "in_short": "as §1"}}, "note": "This excerpt belongs to a sample that is enriched for the strongest signals.", "data": [{"binder": "B1", "values": [{"measurement": "glycan array binding signal (z-score)", "setting": "[1]", "result": -0.42}, {"measurement": "glycan array binding signal (z-score)", "setting": "[2]", "result": 0.033}, {"measurement": "glycan array binding signal (z-score)", "setting": "[3]", "result": 2.18}, {"measurement": "glycan array binding signal (z-score)", "setting": "[4]", "result": 0.389}, {"measurement": "glycan array binding signal (z-score)", "setting": "[5]", "result": -0.009}, {"measurement": "glycan array binding signal (z-score)", "setting": "[6]", "result": -0.512}, {"measurement": "glycan array binding signal (z-score)", "setting": "[7]", "result": -0.437}, {"measurement": "glycan array binding signal (z-score)", "setting": "[8]", "result": 0.343}, {"measurement": "glycan array binding signal (z-score)", "setting": "[9]", "result": 0.048}, {"measurement": "glycan array binding signal (z-score)", "setting": "[10]", "result": -0.398}, {"measurement": "glycan array binding signal (z-score)", "setting": "[11]", "result": 0.273}, {"measurement": "glycan array binding signal (z-score)", "setting": "[12]", "result": -0.046}, {"measurement": "glycan array binding signal (z-score)", "setting": "[13]", "result": -0.293}, {"measurement": "glycan array binding signal (z-score)", "setting": "[14]", "result": -0.061}, {"measurement": "glycan array binding signal (z-score)", "setting": "[15]", "result": -0.445}]}]}
